LYPLA2 inh: LYPLA2 (human) inhibition in PME1 counter-screen. recombinant LYPLA2, FP-Rh probe fluorescence polarization. actives 0.38% (n = 320,000). inhibition, % at 5.9 µM. O95372. AID 2177;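 active = inhibition above the screen-wide mean plus 3 SD, limit set per campaign, cut at about 26% in these data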;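 note: 0% = LYPLA2 with DMSO and 100% = wells lacking LYPLA2 enzyme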
Fam108B counter: counter-screen for RBBP9 inhibitors: inhibitors of mouse Fam108B | recombinant Fam108B, FP-Rh probe fluorescence polarization | actives 0.33% (n = 300,000) | inhibition, % at 9.51 µM | AID 1947;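 active = inhibition above the screen mean inhibition plus 3 SD, computed separately per campaign, cut at about 18% in these data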;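 note: inhibitors lower polarization as less probe binds the enzyme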
PAD4 inh: PAD4 (human) enzyme inhibition. actives 0.41% (n = 330,000). Q9UM07. AID 485272. inhibition, % at 6.36 µM. recombinant PAD4, RCA probe fluorescence polarization;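 active = percent inhibition above a cutoff equal to the mean of all tested compounds plus 3 SD, cut at about 15% in these data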;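 note: 0% = PAD4 with RCA probe and DMSO and 100% = probe without PAD4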
PME-1 inh: PME-1 (human) inhibition; Q9Y570; recombinant PME-1, FP-Rh probe fluorescence polarization; inhibition, % at 5.9 µM; actives 0.53% (n = 320,000);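 active = inhibition above the campaign mean of all compounds plus 3 SD, cut at about 26% in these data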;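 note: competitive labeling of PME-1 active site by serine hydrolase directed probe; 0% = PME-1 with DMSO and 100% = wells lacking PME-1 enzyme; inhibitors block probe labeling so polarization falls and inhibition rises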
Target sequence (Q9Y570 whole entry, looked up): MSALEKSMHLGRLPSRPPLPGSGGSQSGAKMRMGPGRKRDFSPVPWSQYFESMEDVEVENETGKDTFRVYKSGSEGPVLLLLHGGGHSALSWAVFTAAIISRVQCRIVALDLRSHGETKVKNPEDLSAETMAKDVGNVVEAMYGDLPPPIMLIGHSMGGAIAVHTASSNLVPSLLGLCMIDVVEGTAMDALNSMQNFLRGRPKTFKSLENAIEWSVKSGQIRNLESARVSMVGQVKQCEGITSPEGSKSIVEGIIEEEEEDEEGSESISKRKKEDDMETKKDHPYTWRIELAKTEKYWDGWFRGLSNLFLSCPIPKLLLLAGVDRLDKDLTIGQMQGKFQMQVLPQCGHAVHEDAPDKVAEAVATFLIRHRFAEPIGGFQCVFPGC
GSTO1 inh: blocks human GSTO1 in RBBP9 counter-screen; AID 1974; recombinant GSTO1, activity-based probe fluorescence polarization; inhibition, % at 5.96 µM; P78417; actives 1.1% (n = 300,000);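 active = inhibition above the campaign mean inhibition plus 3 SD, cut at about 35% in these data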;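 note: 0% = GSTO1-1 with DMSO and 100% = wells lacking GSTO1-1 enzyme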
Target sequence (P78417 whole entry, looked up): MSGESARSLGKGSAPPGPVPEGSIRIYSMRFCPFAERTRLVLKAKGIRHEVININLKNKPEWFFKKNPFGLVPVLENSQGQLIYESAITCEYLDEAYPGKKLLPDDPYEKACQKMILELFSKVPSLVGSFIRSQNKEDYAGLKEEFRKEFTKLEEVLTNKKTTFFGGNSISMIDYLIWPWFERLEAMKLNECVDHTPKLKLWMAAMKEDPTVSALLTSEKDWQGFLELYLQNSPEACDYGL
LYPLA1 counter: LYPLA1 (human) inhibition in PME1 counter-screen; O75608; recombinant LYPLA1, FP-Rh probe fluorescence polarization; inhibition, % at 5.9 µM; actives 0.16% (n = 320,000); AID 2174;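 active = inhibition above the mean of all tested compounds plus 3 SD, set per campaign, cut at about 14% in these data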;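 note: inhibitors block serine hydrolase probe labeling of LYPLA1 so polarization falls; 0% = enzyme with DMSO and 100% = wells lacking LYPLA1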
LYPLA1 confirm: LYPLA1 (human) inhibition, confirmation counter-screen | shares compounds with LYPLA1 counter | recombinant LYPLA1, FP-Rh probe fluorescence polarization | inhibition, % at 5.9 µM | actives 69% (n = 480) | AID 2233;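 active = mean inhibition across replicates above the hit cutoff set in the primary screen, cut at about 15% in these data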;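 note: loss of FP-Rh probe labeling of LYPLA1 seen as lower polarization; 0% = LYPLA1 with DMSO and 100% = wells lacking LYPLA1 enzyme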
LYPLA2 conf: LYPLA2 (human) inhibition, confirmation counter-screen | shares compounds with LYPLA2 inh | recombinant LYPLA2, FP-Rh probe fluorescence polarization | inhibition, % at 5.9 µM | actives 72% (n = 1,100);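 active = mean inhibition across replicates above the hit cutoff set in the primary screen, cut at about 26% in these data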;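 note: blocked labeling of the enzyme by serine hydrolase FP-Rh probe lowers polarization; 0% = enzyme with DMSO and 100% = wells lacking LYPLA2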
Starred values were filed as active, the others as inactive; . = no result given. In the library only some 1.8% were active in any assay of this set; here they are far more common.

SMILES	LYPLA2 inh	Fam108B counter	PAD4 inh	PME-1 inh	GSTO1 inh	LYPLA1 counter	LYPLA1 confirm	others
CC(=O)N1CCC2(CC1)C/C(=N\NC(=S)Nc1ccccc1C)c1cc(O)ccc1O2	48*	0	2	-3	-31	17*	29*	LYPLA2 conf=55*
CCOc1c(Cl)cc(/C=C/C(=O)N(CC)CC(=O)Nc2ccc(NC(C)=O)cc2)cc1OC	-3	-5	-4	-7	-3	-6	.
Cc1ccc(/C=C2\SC(=S)N(CCC(=O)N3CCOCC3)C2=O)cc1	6	-3	1	-12	6	3	.
COc1ccc(C(CNC(=O)COc2ccc(-c3ccccc3)cc2)N2CCOCC2)cc1 (centres undefined)	44*	1	3	5	-6	45*	57*	LYPLA2 conf=45*
CN(C)c1ccc(S(=O)(=O)NCC(=O)N2CCN(c3ccccc3)CC2)cc1[N+](=O)[O-]	28*	1	-3	8	8	18*	24*	LYPLA2 conf=26*
COc1ccc(/C=C2/SC(=S)N(CCCC(=O)Nc3ccccc3C(=O)O)C2=O)cc1	22	2	-2	-3	2	20*	19*
C/C(=N\NC(=O)c1nnn(-c2nonc2N)c1-c1cccs1)c1ccncc1	6	-3	0	6	-5	25*	1
CCOc1ccccc1NC1c2ccccc2C(=O)N1c1ccc(C)cn1 (centres undefined)	1	1	0	-5	-5	-2	.
COc1cccc(/C=N/n2c(N)c(S(=O)(=O)c3cccs3)c3nc4ccccc4nc32)c1OC	5	-10	-3	-7	-3	2	.
CCOC(=O)N1CCN(c2ccc(S(=O)(=O)N3CCC(C)CC3)cc2[N+](=O)[O-])CC1	16	.	0	0	.	3	.
O=C(c1cc(-c2ccc(F)cc2)no1)N1CCN(Cc2ccc3c(c2)OCO3)CC1	33*	1	2	0	5	1	.	LYPLA2 conf=35*
N=c1oc2cc(O)ccc2cc1C(=O)Nc1ccccn1	0	-1	-1	-5	7	-1	.
O=C(COC(=O)c1ccccc1O)NCc1ccc2c(c1)OCO2	.	.	3	.	.	.	.
Brc1ccc(-c2nc(-c3ccncc3)no2)cc1	-7	-3	-2	3	-10	-7	.
CC(=O)C1=C(O)C(=O)N(c2nnn(C)n2)C1c1cccs1 (centres undefined)	-2	1	1	-5	-1	-1	.
COc1cc(OC)c(OC)cc1/C=N/NC(=O)c1cc(-c2cccn2C)n[nH]1	8	4	2	3	4	6	.
O=C(COc1ccc(Cl)cc1)N1CCN(c2ccc([N+](=O)[O-])c(N3CCCCC3)c2)CC1	21	0	1	1	-7	66*	79*
Cc1noc(C)c1-c1nc(CS(=O)(=O)c2ccc(F)cc2)no1	-1	-2	-6	-5	6	2	.
Cc1ccc(NC2=C/C(=N/S(=O)(=O)c3cccs3)c3ccccc3C2=O)cc1C	0	5	-17	4	30	-2	.
O=C(Nc1ccc([N+](=O)[O-])cc1Cl)c1cc(Cl)ccc1O	5	5	-3	9	1	0	.
CCOc1ccc(C(=O)N[C@H](C(=O)NNC(=O)c2cccs2)C(C)C)cc1	.	.	2	.	.	.	.
O=c1[nH]c(CN2CCN(C/C=C/c3ccccc3)CC2)nc2cc(Cl)ccc12	32*	3	0	1	-2	34*	41*	LYPLA2 conf=31*
O=c1ccc2ccc(Oc3ccc([N+](=O)[O-])cc3Cl)cc2o1	70*	3	3	7	-7	16*	22*	LYPLA2 conf=66*
COc1ccc(S(=O)(=O)N(C)c2ccc(C(=O)N3CCN(C)CC3)cc2)cc1	0	0	0	1	1	-2	.
COc1cc([C@H]2Oc3cc([C@H]4Oc5cc(O)cc(O)c5C(=O)[C@@H]4O)ccc3O[C@@H]2CO)ccc1O	70*	0	-3	1	7	21*	37*	LYPLA2 conf=75*
SMILES	LYPLA2 inh	Fam108B counter	PAD4 inh	PME-1 inh	GSTO1 inh	LYPLA1 counter	LYPLA1 confirm	others
O=Cc1cccc(Oc2ncccn2)c1	11	4	-2	-4	2	2	.
COc1ccc(S(=O)(=O)N2CCN(CCCOc3ccc(F)cc3)CC2)cc1OC	3	1	5	0	10	0	.
C=CCSc1nc(N)c(C#N)c(-c2ccccc2)c1C#N	8	1	-2	-7	2	14*	12
Cn1ncc(Cl)c1C(=O)Nc1sc2c(c1C(N)=O)CCC2	0	-2	-8	5	-4	29*	4
O=C(O)c1ccc(-c2nc(-c3ccccc3)c(-c3cccs3)[nH]2)cc1	4	4	1	11	-2	3	.
O=C1N=C(N2CCN(Cc3ccccc3)CC2)S/C1=C/c1cccs1	47*	-3	-3	-3	-8	25*	36*	LYPLA2 conf=55*
COc1ccc(CCNC(=O)CN(CCc2ccccc2)S(C)(=O)=O)cc1OC	2	-3	2	0	-4	22*	3
O=C(O)CSc1c(-c2ccccc2)c2cc(Cl)ccc2[nH]c1=O	-1	-7	-1	0	4	-2	.
O=C(Nc1ccc2oc(-c3cccnc3)nc2c1)c1ccc2c(c1)OCCO2	47*	-6	-2	-15	11	21*	53*	LYPLA2 conf=49*
O=C(O)c1cc(S(=O)(=O)N2CC=C(c3ccccc3)CC2)ccc1O	-3	.	-2	3	.	-3	.
Cc1ccc(-c2noc(C3CCCN(S(=O)(=O)c4ccc5ccccc5c4)C3)n2)o1 (centres undefined)	-8	-4	-2	-6	2	-5	.
O=C(CCCCn1c(=O)[nH]c2ccccc2c1=O)N1CCN(c2cccc(C(F)(F)F)c2)CC1	83*	2	4	-1	4	20*	22*	LYPLA2 conf=73*
O=C(CSCc1ccccc1Br)Nc1ccccc1	37*	-3	-4	3	-6	16*	32*	LYPLA2 conf=47*
O=C(COc1ccc(F)cc1)NCCN1CCCC1	0	2	-1	0	2	1	.
Cc1cc(OCc2cc(C(=O)N3CCC(Oc4cccnc4)CC3)no2)cc(C)c1Cl	59*	-1	-3	5	-4	30*	33*	LYPLA2 conf=62*

Compound activity deposited in PubChem by The Scripps Research Institute Molecular Screening Center.
